# PubChem BioAssay AID1159580 (chemical genetic matrix, 2015)
# Several values for one entry are separate records, joined by “and”; a condition that tells them apart may be missing. Equal values may be shown once. In all, about 5,500 compounds went through this assay and about 2,000 (36%) were called active. Roughly 18% stayed inconclusive and do not appear here. Cut-off read from the data, not from the text of the source: active = normalized growth mostly below about 0.91 (no sharp cut-off); inconclusive = no clear call, values can overlap the other calls; inactive = mostly above about 0.92. This is one part of the list.
# Assay: chemical genetic growth profiling, strain panel (AID 1159580);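 note: tested at 20 µM; growth read once vehicle control cultures reached saturation at 30 °C; 1 = growth at the plate median or of vehicle wells; lower values mean less growth of the strain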
# Conditions: growth OD
# [1] = S. cerevisiae deletion strains, locus YHR030C, strain SLT2, stronger effect = lower value
# [2] = S. cerevisiae deletion strains, locus YHR079C, strain IRE1, stronger effect = lower value
# [3] = S. cerevisiae deletion strains, locus YJL095W, strain BCK1, stronger effect = lower value
# [4] = S. cerevisiae deletion strains, locus YJR066W, strain TOR1, stronger effect = lower value
# [5] = S. cerevisiae deletion strains, locus YLR113W, strain HOG1, stronger effect = lower value
# [6] = S. cerevisiae deletion strains, locus YNL183C, strain NPR1, stronger effect = lower value
# [7] = S. cerevisiae deletion strains, locus YOR231W, strain MKK1, stronger effect = lower value
# [8] = S. cerevisiae deletion strains, locus YPL256C, strain CLN2, stronger effect = lower value
compound,measurement,setting,value
COc1ccc(-c2oc3ccccc3c(=O)c2OC)cc1,normalized growth,[1],0.882 (inactive)
same,normalized growth,[2],0.897 (inactive)
same,normalized growth,[3],0.909 (inactive)
same,normalized growth,[4],0.829 (inactive)
same,normalized growth,[5],0.934 (inactive)
same,normalized growth,[6],0.836 (inactive)
same,normalized growth,[7],0.901 (inactive)
same,normalized growth,[8],0.894 (inactive)
COc1ccc2c(=O)c(OC)c(-c3ccccc3)oc2c1,normalized growth,"S. cerevisiae deletion strains, locus YBR021W, strain FUR4, stronger effect = lower value",0.758 (active)
same,normalized growth,"S. cerevisiae deletion strains, locus YBR229C, strain ROT2, stronger effect = lower value",0.966 (inactive)
same,normalized growth,"S. cerevisiae deletion strains, locus YCL029C, strain bik1, stronger effect = lower value",0.945 (inactive)
same,normalized growth,"S. cerevisiae deletion strains, locus YDL035C, strain GPR1, stronger effect = lower value",0.83 (active)
same,normalized growth,"S. cerevisiae deletion strains, locus YDL074C, strain BRE1, stronger effect = lower value",0.713 (active)
same,normalized growth,"S. cerevisiae deletion strains, locus YDL101C, strain DUN1, stronger effect = lower value",0.855 (active)
same,normalized growth,"S. cerevisiae deletion strains, locus YDL185W, strain tfp1, stronger effect = lower value",0.951 (inactive)
same,normalized growth,"S. cerevisiae deletion strains, locus YDL192W, strain arf1, stronger effect = lower value",0.829 (active)
same,normalized growth,"S. cerevisiae deletion strains, locus YDR101C, strain arx1, stronger effect = lower value",0.855 (active)
same,normalized growth,"S. cerevisiae deletion strains, locus YDR162C, strain NBP2, stronger effect = lower value",0.68 (active)
same,normalized growth,"S. cerevisiae deletion strains, locus YDR318W, strain mcm21, stronger effect = lower value",0.863 (active)
same,normalized growth,"S. cerevisiae deletion strains, locus YDR388W, stronger effect = lower value",0.929 (inactive)
same,normalized growth,"S. cerevisiae deletion strains, locus YDR502C, strain sam2, stronger effect = lower value",0.836 (active)
same,normalized growth,"S. cerevisiae deletion strains, locus YEL061C, strain CIN8, stronger effect = lower value",0.891 (active)
same,normalized growth,"S. cerevisiae deletion strains, locus YER110C, stronger effect = lower value",0.932 (inactive)
same,normalized growth,"S. cerevisiae deletion strains, locus YER155C, strain BEM2, stronger effect = lower value",0.893 (active)
same,normalized growth,"S. cerevisiae deletion strains, locus YER167W, strain BCK2, stronger effect = lower value",0.858 (active)
same,normalized growth,"S. cerevisiae deletion strains, locus YGL078C, strain dbp3, stronger effect = lower value",0.939 (inactive)
same,normalized growth,"S. cerevisiae deletion strains, locus YGL086W, strain mad1, stronger effect = lower value",0.867 (active)
same,normalized growth,"S. cerevisiae deletion strains, locus YGL248W, strain PDE1, stronger effect = lower value",0.831 (active)
same,normalized growth,"S. cerevisiae deletion strains, locus YGR078C, strain PAC10, stronger effect = lower value",0.743 (active)
same,normalized growth,"S. cerevisiae deletion strains, locus YGR135W, strain pre9, stronger effect = lower value",0.754 (active)
same,normalized growth,"S. cerevisiae deletion strains, locus YGR229C, strain SMI1, stronger effect = lower value",0.477 (active)
same,normalized growth,"S. cerevisiae deletion strains, locus YGR252W, strain gcn5, stronger effect = lower value",0.582 (active)
same,normalized growth,[1],0.646 (active) and 0.936 (inactive)
same,normalized growth,"S. cerevisiae deletion strains, locus YHR079C, strain IRE1 (second series), stronger effect = lower value",0.943 (inactive)
same,normalized growth,[2],0.925 (inactive)
same,normalized growth,"S. cerevisiae deletion strains, locus YHR094C, strain hxt1, stronger effect = lower value",0.977 (inactive)
same,normalized growth,"S. cerevisiae deletion strains, locus YHR129C, strain ARP1, stronger effect = lower value",0.858 (active)
same,normalized growth,"S. cerevisiae deletion strains, locus YHR200W, strain rpn10, stronger effect = lower value",0.892 (active)
same,normalized growth,"S. cerevisiae deletion strains, locus YIL066C, strain RNR3, stronger effect = lower value",0.771 (active)
same,normalized growth,"S. cerevisiae deletion strains, locus YIL073C, strain SPO22, stronger effect = lower value",0.862 (inactive)
same,normalized growth,"S. cerevisiae deletion strains, locus YIL125W, strain kgd1, stronger effect = lower value",0.975 (inactive)
same,normalized growth,"S. cerevisiae deletion strains, locus YIR030C, strain dcg1, stronger effect = lower value",0.928 (inactive)
same,normalized growth,[3],0.454 (active) and 0.941 (inactive)
same,normalized growth,"S. cerevisiae deletion strains, locus YJL134W, strain LCB3, stronger effect = lower value",0.951 (inactive)
same,normalized growth,"S. cerevisiae deletion strains, locus YJL168C, strain set2, stronger effect = lower value",0.97 (inactive)
same,normalized growth,"S. cerevisiae deletion strains, locus YJL187C, strain SWE1 (second series), stronger effect = lower value",0.859 (active)
same,normalized growth,"S. cerevisiae deletion strains, locus YJR043C, strain POL32, stronger effect = lower value",0.797 (active)
same,normalized growth,[4],0.867 (inactive)
same,normalized growth,"S. cerevisiae deletion strains, locus YJR075W, strain HOC1, stronger effect = lower value",0.89 (inactive)
same,normalized growth,"S. cerevisiae deletion strains, locus YKL009W, strain mrt4, stronger effect = lower value",0.901 (inactive)
same,normalized growth,"S. cerevisiae deletion strains, locus YKL068W, stronger effect = lower value",0.975 (inactive)
same,normalized growth,"S. cerevisiae deletion strains, locus YKL085W, strain MDH1 (second series), stronger effect = lower value",0.974 (inactive)
same,normalized growth,"S. cerevisiae deletion strains, locus YKL085W, strain MDH1, stronger effect = lower value",0.974 (inactive)
same,normalized growth,"S. cerevisiae deletion strains, locus YKL190W, strain CNB1, stronger effect = lower value",0.923 (inactive)
same,normalized growth,"S. cerevisiae deletion strains, locus YKR001C, strain vps1, stronger effect = lower value",0.848 (active)
same,normalized growth,"S. cerevisiae deletion strains, locus YLR039C, strain RIC1, stronger effect = lower value",0.906 (inactive)
same,normalized growth,"S. cerevisiae deletion strains, locus YLR058C, strain SHM2, stronger effect = lower value",0.888 (active)
same,normalized growth,"S. cerevisiae deletion strains, locus YLR102C, strain apc9, stronger effect = lower value",0.95 (inactive)
same,normalized growth,[5],0.931 (inactive)
same,normalized growth,"S. cerevisiae deletion strains, locus YLR262C, strain YPT6, stronger effect = lower value",0.901 (inactive)
same,normalized growth,"S. cerevisiae deletion strains, locus YLR268W, strain sec22, stronger effect = lower value",0.866 (active)
same,normalized growth,"S. cerevisiae deletion strains, locus YLR330W, strain CHS5, stronger effect = lower value",0.752 (active)
same,normalized growth,"S. cerevisiae deletion strains, locus YLR342W, strain FKS1 (second series), stronger effect = lower value",0.723 (active)
same,normalized growth,"S. cerevisiae deletion strains, locus YLR371W, strain rom2, stronger effect = lower value",0.794 (active)
same,normalized growth,"S. cerevisiae deletion strains, locus YLR418C, strain cdc73, stronger effect = lower value",0.532 (active)
same,normalized growth,"S. cerevisiae deletion strains, locus YML016C, strain PPZ1, stronger effect = lower value",0.947 (inactive)
same,normalized growth,"S. cerevisiae deletion strains, locus YML032C, strain rad52, stronger effect = lower value",0.723 (active)
same,normalized growth,"S. cerevisiae deletion strains, locus YML124C, strain tub3, stronger effect = lower value",0.941 (inactive)
same,normalized growth,"S. cerevisiae deletion strains, locus YMR078C, strain ctf18, stronger effect = lower value",0.893 (active)
same,normalized growth,"S. cerevisiae deletion strains, locus YMR223W, strain ubp8, stronger effect = lower value",0.845 (active)
same,normalized growth,"S. cerevisiae deletion strains, locus YMR263W, strain SAP30, stronger effect = lower value",0.845 (active)
same,normalized growth,"S. cerevisiae deletion strains, locus YMR307W, strain GAS1, stronger effect = lower value",0.658 (inactive)
same,normalized growth,"S. cerevisiae deletion strains, locus YNL067W, strain RPL9B, stronger effect = lower value",0.856 (active)
same,normalized growth,[6],0.916 (inactive)
same,normalized growth,"S. cerevisiae deletion strains, locus YNL233W, strain BNI4, stronger effect = lower value",0.717 (active)
same,normalized growth,"S. cerevisiae deletion strains, locus YNL250W, strain rad50, stronger effect = lower value",0.969 (inactive)
same,normalized growth,"S. cerevisiae deletion strains, locus YNL271C, strain bni1, stronger effect = lower value",0.921 (inactive)
same,normalized growth,"S. cerevisiae deletion strains, locus YNL298W, strain CLA4, stronger effect = lower value",0.894 (active)
same,normalized growth,"S. cerevisiae deletion strains, locus YNL307C, strain MCK1, stronger effect = lower value",0.676 (active)
same,normalized growth,"S. cerevisiae deletion strains, locus YNL322C, strain KRE1, stronger effect = lower value",0.95 (inactive)
same,normalized growth,"S. cerevisiae deletion strains, locus YNR052C, strain pop2, stronger effect = lower value",0.882 (active)
same,normalized growth,"S. cerevisiae deletion strains, locus YOL006C, strain TOP1, stronger effect = lower value",0.396 (active)
same,normalized growth,"S. cerevisiae deletion strains, locus YOL012C, strain htz1",0.856 (inactive)
same,normalized growth,"S. cerevisiae deletion strains, locus YOL147C, strain pex11, stronger effect = lower value",0.904 (active)
same,normalized growth,"S. cerevisiae deletion strains, locus YOR061W, strain CKA2, stronger effect = lower value",0.942 (inactive)
same,normalized growth,"S. cerevisiae deletion strains, locus YOR069W, strain VPS5, stronger effect = lower value",0.909 (active)
same,normalized growth,"S. cerevisiae deletion strains, locus YOR136W, strain idh2, stronger effect = lower value",0.95 (inactive)
same,normalized growth,"S. cerevisiae deletion strains, locus YOR144C, strain elg1, stronger effect = lower value",0.924 (active)
same,normalized growth,"S. cerevisiae deletion strains, locus YOR184W, strain ser1, stronger effect = lower value",0.622 (active)
same,normalized growth,[7],0.921 (inactive)
same,normalized growth,"S. cerevisiae deletion strains, locus YOR316C, strain cot1, stronger effect = lower value",0.953 (inactive)
same,normalized growth,"S. cerevisiae deletion strains, locus YPL055C, strain LGE1, stronger effect = lower value",0.752 (active)
same,normalized growth,[8],0.932 (inactive)
same,normalized growth,"S. cerevisiae deletion strains, locus YPR119W, strain clb2, stronger effect = lower value",0.936 (inactive)
same,normalized growth,"S. cerevisiae deletion strains, locus YPR141C, strain kar3, stronger effect = lower value",0.978 (inactive)
same,normalized growth,"S. cerevisiae deletion strains, locus YPR163C, strain tif3, stronger effect = lower value",0.853 (active)
same,normalized growth,"S. cerevisiae deletion strains, locus YPR167C, strain met16, stronger effect = lower value",0.901 (active)
same,normalized growth,"S. cerevisiae deletion strains, strain wtn01, stronger effect = lower value",0.887 (active)
same,normalized growth,"S. cerevisiae strains, strain wild type, stronger effect = lower value",0.884 (active)
